Our source for the composite z-score and z-score values is PubChem BioAssay.

The nature of assay [1]: compounds binding Alexa647 anti-His antibody – biochemical, small-molecule microarray, 635 nm fluorescence, artefact control for SMM control protein annotation, primary screen (AID 1128).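 Also: score merges feature fluorescence with signal-to-noise for each printed compound spot.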 The note with it: higher = more signal.
Assay [2] has as its system Human papillomavirus type 1a E7 protein (residues 1-88). As to the kind of experiment: HPV1a E7 small-molecule binders, primary screen, biochemical, small-molecule microarray, residues 1-88, 635 nm (AID 1129). The settings on record: small-molecule microarray binding, fluorescence 635 nm; higher = more signal.
For assay [3], the target named is Focal adhesion kinase 1 (Homo sapiens) (UniProt Q05397). Description: PTK2 protein binding on printed compound slides – biochemical, small-molecule microarray, 635/667 nm fluorescence, BSA, DTT, primary screen (AID 1130).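 Also: composite of spot emission at 667 nm and signal to noise over triplicate slides.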 The settings on record: 635 nm fluorescence, higher = more signal.
Chain of Focal adhesion kinase 1 (Homo sapiens) (Q05397 whole entry, looked up): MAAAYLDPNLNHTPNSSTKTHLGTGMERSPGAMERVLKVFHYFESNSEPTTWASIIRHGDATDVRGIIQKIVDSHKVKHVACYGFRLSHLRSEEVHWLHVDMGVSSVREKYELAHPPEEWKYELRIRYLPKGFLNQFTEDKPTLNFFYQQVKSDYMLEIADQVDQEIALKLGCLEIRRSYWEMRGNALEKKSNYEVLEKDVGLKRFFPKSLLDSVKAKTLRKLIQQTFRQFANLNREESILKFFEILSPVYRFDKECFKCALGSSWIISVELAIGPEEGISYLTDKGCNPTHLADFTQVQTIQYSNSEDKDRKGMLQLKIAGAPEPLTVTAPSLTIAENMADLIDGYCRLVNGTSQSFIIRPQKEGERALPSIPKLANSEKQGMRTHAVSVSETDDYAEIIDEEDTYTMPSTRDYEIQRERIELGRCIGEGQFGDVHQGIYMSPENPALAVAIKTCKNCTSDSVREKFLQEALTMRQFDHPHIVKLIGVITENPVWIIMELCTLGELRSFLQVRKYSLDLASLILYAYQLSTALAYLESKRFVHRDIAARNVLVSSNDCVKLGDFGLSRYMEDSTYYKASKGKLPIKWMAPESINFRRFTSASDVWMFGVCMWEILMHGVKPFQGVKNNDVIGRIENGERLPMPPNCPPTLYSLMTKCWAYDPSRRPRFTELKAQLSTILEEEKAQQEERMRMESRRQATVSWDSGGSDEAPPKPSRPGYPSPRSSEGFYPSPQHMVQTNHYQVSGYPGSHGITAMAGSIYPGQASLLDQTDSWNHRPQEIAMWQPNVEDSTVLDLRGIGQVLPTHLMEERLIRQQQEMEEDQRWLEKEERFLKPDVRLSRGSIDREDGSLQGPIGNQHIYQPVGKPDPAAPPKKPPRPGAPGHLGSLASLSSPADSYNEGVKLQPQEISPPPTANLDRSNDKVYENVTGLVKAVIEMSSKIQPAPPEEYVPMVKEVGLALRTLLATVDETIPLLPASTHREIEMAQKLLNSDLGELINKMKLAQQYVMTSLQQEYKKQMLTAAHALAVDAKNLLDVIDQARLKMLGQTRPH
For assay [4], the system named is Fibrinogen (Alexa647-labelled). As to the kind of experiment: Alexa647-fibrinogen binding to printed small molecules – biochemical, small-molecule microarray, 635/667 nm fluorescence, artefact control for SMM control-protein annotation, profiling panel (AID 1131).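 Also: z-score merges 667 nm fluorescence with per-spot signal-to-noise over triplicate slides.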 The note with it: fibrinogen-A647 binding fluorescence, higher = more signal.
The target in assay [5] is Follistatin (Homo sapiens) (UniProt P19883). As to the kind of experiment: FST protein binding to printed compounds – biochemical, small-molecule microarray, 635/667 nm fluorescence, primary screen (AID 1132). The settings on record: 635 nm fluorescence, higher = more signal.
Chain of Follistatin (Homo sapiens) (P19883 whole entry, looked up): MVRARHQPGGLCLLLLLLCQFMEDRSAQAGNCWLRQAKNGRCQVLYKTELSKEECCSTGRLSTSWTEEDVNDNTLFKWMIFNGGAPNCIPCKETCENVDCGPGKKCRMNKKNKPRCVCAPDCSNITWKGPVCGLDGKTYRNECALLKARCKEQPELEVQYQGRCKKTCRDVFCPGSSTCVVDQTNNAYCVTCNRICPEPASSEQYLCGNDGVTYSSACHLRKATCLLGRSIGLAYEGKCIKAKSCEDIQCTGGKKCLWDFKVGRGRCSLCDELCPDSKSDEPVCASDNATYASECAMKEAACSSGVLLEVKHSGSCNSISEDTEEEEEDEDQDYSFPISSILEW
For assay [6], the target named is Fibroblast growth factor 2 (Homo sapiens) (UniProt P09038). As to the kind of experiment: basic fibroblast growth factor binding to printed compounds – biochemical, small-molecule microarray, 635/667 nm fluorescence, primary screen (AID 1133). The note with it: FGF2, fluorescence 635/667, higher = more signal.
Chain of Fibroblast growth factor 2 (Homo sapiens) (P09038 whole entry, looked up): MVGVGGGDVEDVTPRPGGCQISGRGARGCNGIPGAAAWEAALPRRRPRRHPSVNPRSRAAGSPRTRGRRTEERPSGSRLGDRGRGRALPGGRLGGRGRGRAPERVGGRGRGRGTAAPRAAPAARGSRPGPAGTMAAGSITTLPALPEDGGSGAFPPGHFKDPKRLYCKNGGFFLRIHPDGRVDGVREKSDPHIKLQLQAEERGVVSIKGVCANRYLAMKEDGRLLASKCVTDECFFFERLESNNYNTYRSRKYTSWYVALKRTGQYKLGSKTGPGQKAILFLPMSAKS
Assay [7] in a line: JC-1 mitochondrial potential readout, lung cancer cells – cell-based, A549, JC-1 fluorescence, basal, 24 h, 100 nL, profiling panel (AID 1138).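 Also: A549 lung adenocarcinoma cells under basal conditions with no added stimulus; test concentration not given here.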 The settings on record: higher = more signal.
Assay [8] concerns Lefty1. Description: Lefty1 protein binding to printed compounds – biochemical, small-molecule microarray, 635/667 nm fluorescence, primary screen (AID 1139). The settings on record: fluorescence 635/667, higher = more signal.
Assay [9] deals with wheat germ agglutinin (Triticum aestivum), Alexa647-labelled. Description: Alexa647-WGA lectin binding to printed small molecules – biochemical, small-molecule microarray, 635/667 nm fluorescence, artefact control for SMM control-protein annotation, profiling panel (AID 1140).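 Also: score merges 667 nm feature emission with signal to noise over triplicate slides.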 The note with it: WGA-A647 binding, 635 nm fluorescence, higher = more signal.
Assay [10] has as its target Luciferin 4-monooxygenase (Photinus pyralis) (UniProt P08659). Description: inhibition of purified Photinus pyralis luciferase – biochemical, luminescence, purified enzyme, 2006 set, primary screen (AID 1141).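 Also: cell-free assay with purified firefly luciferase at 100 ng per well in PBS; test concentration not given here.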 The settings on record: purified firefly luciferase, SteadyGlo luminescence, 30 min; higher = more signal, called active from +8 up or from −8 down.
The test system of assay [11] is Wnt5a (protein binding on small-molecule microarray). Description: small molecules binding Wnt5a protein – biophysical, small-molecule microarray, 635/667 nm fluorescence, primary screen (AID 1142).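 Also: fluorescence read at 667 nm with signal to noise per printed feature.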 The note with it: 635 nm fluorescence, higher = more signal.
The nature of assay [12]: ATP-based viability of Huh7 replicon cells – cell-based, CellTiter-Glo luminescence, basal, 48 h, cytotoxicity control for HCV replication inhibitor project, primary screen (AID 1143).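 Also: Huh7 hepatoma cells carrying a hepatitis C replication reporter with no stimulus; test concentration not given here.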 The note with it: higher = more signal, called active from +8 up or from −8 down.
A short description of assay [13]: Pseudomonas biofilm growth suppression – PAO1 strain, BacTiter-Glo luminescence, LB-PBS, primary screen (AID 1144). The note with it: P. aeruginosa PAO1 biofilm, 12 h, higher = more signal.
A short description of assay [14]: basal CRE-LacZ reporter activity in PC12 – cell-based, unstimulated, primary screen (AID 1145). The settings on record: no forskolin, luminescence, 4.5 h, higher = more signal, called active from +8 up or from −8 down.
Assay [15] can be described thus: forskolin-driven CRE-LacZ activity in PC12 – cell-based, CRE-LacZ reporter, forskolin-stimulated, primary screen (AID 1146).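 Also: PC12 cells with 6xCRE LacZ reporter stimulated by forskolin 10 µM; beta-galactosidase reporter signal reflecting CREB driven transcription.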 The settings on record: luminescence, 4.5 h, higher = more signal, called active from +8 up or from −8 down.
In assay [16] the target is Streptavidin (Streptomyces avidinii) (UniProt P22629). Description: compounds binding control protein streptavidin – biophysical, small-molecule microarray, 635/667 nm fluorescence, artefact control for SMM compound annotation, primary screen (AID 1147).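 Also: signal reflects streptavidin binding to arrayed compounds as a control protein.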 The settings on record: higher = more signal.
Chain of Streptavidin (Streptomyces avidinii) (P22629 whole entry, looked up): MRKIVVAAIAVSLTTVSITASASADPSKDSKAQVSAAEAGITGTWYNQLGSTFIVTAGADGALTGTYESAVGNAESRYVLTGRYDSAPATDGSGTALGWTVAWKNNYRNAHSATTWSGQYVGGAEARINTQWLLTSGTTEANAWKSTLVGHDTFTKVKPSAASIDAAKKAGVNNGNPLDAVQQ
Assay [17] is described as follows: probe aInhba binding on compound microarray – biochemical, small-molecule microarray, 635/667 nm fluorescence, primary screen (AID 1148).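 Also: score merges 667nm spot fluorescence with signal-to-noise for antibody binding to printed compounds.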 The note with it: higher = more signal.
Assay [18] has as its target Torsin-1A (Homo sapiens) (UniProt O14656). As to the kind of experiment: TOR1A wild-type binding on microarray – cell lysate, small-molecule microarray, lysate, 635/667 nm, primary screen (AID 1149). The settings on record: COS7 hTOR1A-WT lysate, 635 nm fluorescence, higher = more signal.
Assay [19] shares this target. Description: torsin A mutant lysate binding on microarrays – cell lysate, small-molecule microarray, COS7 lysate, 635/667 nm fluorescence, primary screen (AID 1150).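 Also: score pools 667 nm emission and signal to noise measuring lysate protein binding.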 The settings on record: COS7 hTOR1A mutant lysate, 635 nm fluorescence, higher = more signal.
In assay [20] the test system is Sonic hedgehog protein (Shh). Description: Sonic hedgehog microarray binding compounds – biochemical, small-molecule microarray, 635/667 nm fluorescence, primary screen (AID 1151).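 Also: Shh protein binding to compounds spotted on small-molecule microarray slides; score combines spot fluorescence intensity with signal-to-noise across triplicate slides.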 The note with it: 635 nm fluorescence, higher = more signal.

The structures appear in SMILES notation. Activity calls are given as the source filed them. Unless noted, no rule for the calls is given here.

Chain of Torsin-1A (Homo sapiens) (O14656 whole entry, looked up): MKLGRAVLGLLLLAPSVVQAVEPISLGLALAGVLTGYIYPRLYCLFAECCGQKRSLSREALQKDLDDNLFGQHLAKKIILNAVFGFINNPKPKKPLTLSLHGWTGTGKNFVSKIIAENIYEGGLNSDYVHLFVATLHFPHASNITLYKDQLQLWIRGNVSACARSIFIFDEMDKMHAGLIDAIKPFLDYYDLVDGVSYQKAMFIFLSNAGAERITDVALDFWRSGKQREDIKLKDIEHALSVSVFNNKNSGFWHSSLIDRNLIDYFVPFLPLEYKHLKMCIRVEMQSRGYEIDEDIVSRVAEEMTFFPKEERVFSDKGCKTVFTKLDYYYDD
Chain of Luciferin 4-monooxygenase (Photinus pyralis) (P08659 whole entry, looked up): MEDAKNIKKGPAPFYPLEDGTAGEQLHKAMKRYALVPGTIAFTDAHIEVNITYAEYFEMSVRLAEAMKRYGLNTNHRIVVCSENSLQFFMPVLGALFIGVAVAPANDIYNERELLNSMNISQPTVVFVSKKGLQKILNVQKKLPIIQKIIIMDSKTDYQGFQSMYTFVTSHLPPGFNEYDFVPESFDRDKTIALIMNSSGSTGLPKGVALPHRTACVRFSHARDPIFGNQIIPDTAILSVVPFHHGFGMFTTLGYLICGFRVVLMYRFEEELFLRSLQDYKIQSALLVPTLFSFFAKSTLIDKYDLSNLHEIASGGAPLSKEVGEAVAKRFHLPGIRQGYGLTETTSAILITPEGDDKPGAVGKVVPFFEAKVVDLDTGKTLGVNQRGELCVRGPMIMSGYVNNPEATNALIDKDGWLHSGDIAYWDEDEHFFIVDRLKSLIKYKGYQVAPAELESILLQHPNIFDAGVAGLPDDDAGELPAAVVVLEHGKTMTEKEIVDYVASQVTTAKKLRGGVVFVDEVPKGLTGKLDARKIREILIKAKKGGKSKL

With `O=C1O[C@@H](c2ccccc2)[C@@H](c2ccccc2)N2[C@@H](c3ccc(OCCO)cc3)[C@]3(C(=O)Nc4ccccc43)[C@@H](C(=O)NC[C@H](O)c3ccccc3)[C@H]12`, the composite z-score in assay [1] is 0.87; in [2], 0.894; in assay [3], -0.177; in assay [4], 0.371; in [5] it was 1.34; in assay [6] it was 0.968. In addition, the composite z-score in assay [8] was 0.0849; in assay [9], 0.638; in assay [11], 0.0635; in assay [16], 0.146; in assay [17], 0.0561; in [18], 0.437. In addition, the composite z-score worked out at 0.14 in assay [19] and 0.95 in assay [20]. Moreover, the z-score in assay [7] is -0.575; in [10], -1.46 (inactive); in assay [12], -1.19 (inactive); in assay [13], -0.388 (inactive); in assay [14], -0.606 (inactive); in assay [15], 2.97 (inactive).
With `COC(=O)[C@@]1(Cc2ccc(OC)cc2)[C@H]2c3cc(C(=O)N4CCCC4)n(Cc4ccsc4Br)c3C[C@H]2CN1C(=O)c1ccccc1`, the composite z-score in assay [1] is 0.198; in assay [2], 1.12; in assay [3], 0.565; in assay [4], -0.152; in assay [5], 0.073; in [6] it was -0.88. For the same compound, the composite z-score in assay [8] was -0.402; in assay [9], 0.604; in assay [11], 0.0185; in [16] it was 0.161; in assay [17], 0.19; in [18], -0.34. Moreover, the composite z-score in [19] was 0.185; in assay [20] it was -0.658. In addition, the z-score in assay [7] is -0.404; in assay [10], -0.777 (inactive); in assay [12] it was -3.29 (inactive); in assay [13], 0.674 (inactive); in assay [14] it was 1.72 (inactive); in assay [15], 46.9 (active).
As for `C=C(COC)/C(=C/C[C@@H](OC(C)=O)c1ccc(CO)o1)c1cnc2ccccc2c1`, the composite z-score in [1] was 0.562; in assay [2] it was 1.14; in assay [3], -0.23; in assay [4] it was 0.962; in assay [5], 1.44; in [6] it was 1.57. Further, the composite z-score was determined as 1.46 in assay [8]; 1.04 in assay [9]; 0.387 in assay [11]; 1.3 in assay [16]; 0.147 in [17]; 0.797 in assay [18]. Also, the figures for the composite z-score in assay [19] and in [20] were 0.73 and 2.1, respectively. For the same compound, the z-score in assay [7] is -0.482; in assay [10], -3.82 (inactive); in [12] it was -0.0797 (inactive); in assay [13] it was -1.14 (inactive); in assay [14], 0.159 (inactive); in [15], -1.6 (inactive).
As for `CN(C)C(=O)[C@@]1(Cc2ccccc2CN=[N+]=[N-])N=C(c2ccc(OCCCO)cc2)O[C@H]1c1ccccc1`, the composite z-score was 2.77 in assay [1]; 1.18 in assay [2]; 0.995 in assay [3]; 0.941 in [4]; 0.761 in [5]; 1.34 in assay [6]. For the same compound, the composite z-score is -0.169 in [8]; 0.751 in [9]; 0.522 in [11]; -0.154 in [16]; 0.7 in [17]; 0.209 in assay [18]. For the same compound, the composite z-score in [19] is 0.681; in [20], -0.221. In addition, the z-score in assay [7] was 0.0462; in [10] it was 0.27 (inactive); in assay [12], -2.54 (inactive); in [13], 0.378 (inactive); in assay [14], 0.629 (inactive); in [15] it was -0.524 (inactive).
